Source: PubChem BioAssay (National Center for Advancing Translational Sciences (NCATS))
Cycloheximide cs: counter-screen hit for Shiga toxin inhibitors, cycloheximide | cell reporter, cycloheximide protein synthesis inhibition counterscreen | max response, % | 300,000 compounds, 12% hits; in the data active = max response mostly above about 13%, no sharp cut-off; inactive = mostly below about 14%; note: read at 38.3 µM for the half of the compounds with a filed dose
TbPYK inhibitor: inhibitors of Trypanosoma brucei pyruvate kinase. Q57TT1. TbPYK enzyme, Kinase-Glo Plus ATP luminescence, 45 min. Potency, µM (highest dose often 76.8 µM), actives largely listed as inhibitors. 410,000 compounds, 0.12% hits. AID 624173; note: nearly all actives have a fitted effect of over 50% in size
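Screened from lowest to highest concentration, compounds were pinned into TbPYK/substrate mixtures, and ADP (130 uM final) was added. Plates sat at room temperature for 45 min prior to Kinase-Glo Plus detection by luminescence.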
RE007 growth inh: less growth of the S. pombe RE007 Vpr strain; Potency, µM (titrated, usually from 92.2 µM), actives largely listed as inhibitors; S. pombe RE007 Vpr strain, BacTiter-Glo ATP luminescence, 24 h; 360,000 compounds, 0.21% hits; active = well fitted falling curve with a large enough effect; inconclusive = small, poorly fitted or top-dose-only effect; inactive = no such curve, though single readings can be large or run the other way; note: nearly all actives have a fitted effect of over 50% in size
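Fission yeast RE007 carrying one integrated HIV-1 vpr copy, seeded at OD 0.01 in PMG+AL medium with 23 nL pinned compound. Grown 24 h at 30 degrees; viability read by BacTiter-Glo luminescence after 5 min.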
FBPA Giardia inh: Giardia lamblia aldolase inhibition. A8B2U2. purified Giardia FBPA. Potency, µM (highest dose often 59.6 µM), most hits filed as inhibitors. 290,000 compounds, 0.71% hits. AID 2451; note: nearly all actives have a fitted effect of over 55% in size
Target sequence (A8B2U2 whole entry, looked up): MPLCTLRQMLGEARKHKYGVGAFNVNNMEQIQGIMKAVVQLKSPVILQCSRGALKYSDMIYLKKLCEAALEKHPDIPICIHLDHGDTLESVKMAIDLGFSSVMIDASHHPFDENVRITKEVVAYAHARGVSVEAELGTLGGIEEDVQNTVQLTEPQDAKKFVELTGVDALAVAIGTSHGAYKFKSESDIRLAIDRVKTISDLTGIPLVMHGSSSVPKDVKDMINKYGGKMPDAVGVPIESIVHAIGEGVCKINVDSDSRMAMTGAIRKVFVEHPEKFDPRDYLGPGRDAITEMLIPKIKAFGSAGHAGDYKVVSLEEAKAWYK
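Giardia FBPA (40 nM reagent) was preincubated 10 min at RT with compound (up to 57.5 uM final), then substrate plus GAPDH/TPI/NAD/arsenate coupling system with diaphorase/resazurin was added; resorufin fluorescence (525/598 nm) was read after 20 min.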
Shiga toxin inh: Shiga toxin inhibition. Vero cells, Shiga toxin protein synthesis inhibition reporter. inhibition, % at 38.7 µM. 290,000 compounds, 9.2% hits. AID 2315; in the data active = inhibition mostly above about 28%, no sharp cut-off; inactive = mostly below about 43%
LmPK inhibitor: blocks Leishmania mexicana pyruvate kinase activity. Q27686. purified LmPK, Kinase-Glo ATP luminescence, 1 h. Potency, µM (highest dose often 57.5 µM), actives largely listed as inhibitors. 290,000 compounds, 0.37% hits
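Purified LmPK (0.1 nM) with 0.5 mM PEP and 0.1 mM ADP in imidazole buffer pH 7.2 with MgCl2/KCl, 1 h at room temperature. ATP formed was read by luciferase luminescence and normalized to no-enzyme and uninhibited controls.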
Of the large screens only hits and unclear results are named; the others gave an inactive call. Shown is part of a subset that was picked to be rich in hits. Unless noted, calls come from the whole dose curve; as a rule, active = well fitted curve in the direction sought with a large enough effect; inconclusive = small, poorly fitted or top-dose-only effect, or another doubt; inactive = no such curve, though single readings can be large; an effect the other way counts as inactive or inconclusive.

O=S(=O)(c1ccc(Br)cc1)c1nc(-c2cccs2)oc1SCc1ccccc1F	none (no result: Cycloheximide cs, RE007 growth inh, FBPA Giardia inh, Shiga toxin inh, LmPK inhibitor)
NNC(=O)c1cncc(Br)c1	none
O=C(O)c1ccc(/C=C/c2nc3ccccc3c(=O)[nH]2)cc1	none
CCc1ccc(NC(=O)N2CCCCCC2)cc1	Cycloheximide cs 49, Shiga toxin inh 87
Cc1nc(NC(=O)c2ccco2)sc1C(=O)O	TbPYK inhibitor 25.1µM, RE007 growth inh inconclusive, LmPK inhibitor 25.1µM
Cc1ccccc1N=C1NC(=O)/C(=C/c2cccn2C)S1	Cycloheximide cs 13.3
CC(=O)OC1CC(OC(C)=O)[C@]2(C)C(CC(OC(C)=O)[C@]3(C)C2CC[C@@]2(C)C(c4ccoc4)OC(=O)C4O[C@]432)C1(C)C (stereo partly drawn)	none (no result: Cycloheximide cs, TbPYK inhibitor, RE007 growth inh, Shiga toxin inh, LmPK inhibitor)
Cc1nnc(SCC(=O)NCc2cccs2)n1-c1ccccc1	none
CCCCCC(=O)N/N=C/c1ccccc1[N+](=O)[O-]	Cycloheximide cs 19
Nn1c(SCc2ccccc2)nc2c(cnn2-c2ccccc2)c1=O	Cycloheximide cs 23, Shiga toxin inh 76
CC(=O)N1N=C(c2ccc(C)cc2)CC1c1ccco1 (stereo not drawn)	Cycloheximide cs 13
Cc1ccc(CN2CCCn3nc(C(=O)NCc4ccc(N(C)C)cc4)cc3C2=O)cc1	none (no result: Cycloheximide cs, RE007 growth inh, FBPA Giardia inh, Shiga toxin inh, LmPK inhibitor)
Cc1nn(C(=O)c2ccco2)c(C)c1Br	none
CCOC(=O)Cn1c(=O)oc2cc(S(=O)(=O)Nc3ccccc3F)ccc21	none (no result: Cycloheximide cs, RE007 growth inh, FBPA Giardia inh, Shiga toxin inh, LmPK inhibitor)
Cc1ccc(NC(=S)N/N=C/c2ccc([N+](=O)[O-])s2)cc1	Cycloheximide cs 47, Shiga toxin inh active
COc1cccc(/C=N\NC(=O)c2ccc(C)nc2)c1	Cycloheximide cs 29.1, Shiga toxin inh 45.8
O=C(/C=C/c1ccccc1)Nc1nc(-c2ccncc2)cs1	Cycloheximide cs 28
COc1ccc(-c2n[nH]c(=S)n2-c2ccccc2C)cc1OC	TbPYK inhibitor inconclusive, LmPK inhibitor inconclusive
CC1=NN(C(N)=S)C(=O)C1N=Nc1ccc(Cl)cc1Cl (stereo not drawn)	Cycloheximide cs 25, Shiga toxin inh 77
CCOc1ccc(NC(=O)c2ccc3c(=O)n4c(nc3c2)CCCCC4)cc1	none (no result: FBPA Giardia inh)
S=C1NC[C@H](Cc2ccccc2)N1CC1CCN(CCCC2CCCC2)CC1	none (no result: Cycloheximide cs, FBPA Giardia inh, Shiga toxin inh, LmPK inhibitor)
O=C(C=Cc1ccco1)c1ccc2ccccc2c1	none (no result: Cycloheximide cs, FBPA Giardia inh, Shiga toxin inh, LmPK inhibitor)
O=C(NCCN1CCOCC1)c1cc(-c2cccc(Cl)c2)on1	none
Cc1cc(Cl)c2oc(C(=O)NCC(C)(C)N3CCOCC3)c(C)c2c1	Cycloheximide cs 17.7
CCCc1ncc(C(=O)c2ccc(OC)cc2)n1C	Shiga toxin inh 42
CC(=O)c1cccc(NC(=S)NC(=O)c2cccc(C)c2)c1	Cycloheximide cs 40, Shiga toxin inh 83 (no result: RE007 growth inh)
CC(=O)Nc1ccc(OC(C)=O)cc1	none (no result: Cycloheximide cs, RE007 growth inh, FBPA Giardia inh, Shiga toxin inh, LmPK inhibitor)
COc1cccc(NC(=O)COc2ccccc2)c1	Cycloheximide cs 27.9 (no result: Shiga toxin inh)
CCn1cc(C(=O)NCc2ccccc2Cl)c(=O)c2cc(S(=O)(=O)N3CCc4ccccc4C3)ccc21	none (no result: Cycloheximide cs, RE007 growth inh, FBPA Giardia inh, Shiga toxin inh, LmPK inhibitor)
COc1cccc(-n2nnc(-c3nc(-c4cccs4)no3)c2N)c1	none (no result: Cycloheximide cs, RE007 growth inh, FBPA Giardia inh, Shiga toxin inh, LmPK inhibitor)
CC(=O)c1ccc(OCC(=O)Nc2ccc3c(c2)CCC3)cc1	Cycloheximide cs 20
Cc1cccc(Cc2nnc(CCC(=O)N(C)CCc3ccccc3)o2)c1	Cycloheximide cs 48, Shiga toxin inh 61
CC1CCN(C(=S)c2ccc(N(C)C)cc2)CC1	Shiga toxin inh 62
O=C(Nc1ccccc1)c1ccc(COc2ccccc2)cc1	none
CN(C)c1ccc(C(=S)N2CCN(c3ccccc3)CC2)cc1	Cycloheximide cs 25
Cc1c(Br)c([N+](=O)[O-])nn1CCCC(=O)Nc1sc2c(c1C#N)CCC2	TbPYK inhibitor inconclusive
CCN(CC)CCOC(=O)c1ccc(N=CC2=C(O)CC(C)(C)CC2=O)cc1	none (no result: Cycloheximide cs, FBPA Giardia inh, Shiga toxin inh, LmPK inhibitor)
O=C(N/N=C/c1c[nH]c2ccccc12)c1ccccc1	Cycloheximide cs 47, Shiga toxin inh 128
CCc1ccc(NS(=O)(=O)c2ccc3[nH]cc(C(=O)N(C)Cc4ccco4)c(=O)c3c2)cc1	none
COc1ccc(S(=O)(=O)NCCc2sc(-c3cccnc3)nc2C)cc1OC	none (no result: Cycloheximide cs, RE007 growth inh, FBPA Giardia inh, Shiga toxin inh, LmPK inhibitor)
CN(C)C1(CNC(=O)COc2ccc([N+](=O)[O-])cc2)CCCCC1	none (no result: Cycloheximide cs, RE007 growth inh, FBPA Giardia inh, Shiga toxin inh, LmPK inhibitor)
Cc1cc(NC2CCCCC2)nc2ccccc12	none
O=C(OCC(=O)C12CC3CC(CC(C3)C1)C2)c1ccccn1	none (no result: FBPA Giardia inh)
C/C(N)=C(/C#N)C(=O)CSc1nnc(Nc2cccc(C)c2C)s1	Cycloheximide cs 22, Shiga toxin inh 40
CCOC(=O)CNC(=O)CSc1ncnc2c1cnn2-c1ccc(Cl)cc1	none
C(=N\N=C\c1ccncc1)/c1ccncc1	none (no result: Cycloheximide cs, FBPA Giardia inh, Shiga toxin inh, LmPK inhibitor)
CCN1C(C(=O)c2ccccc2)=C(OC(=O)c2ccccc2OC)c2ccccc2S1(=O)=O	none (no result: Cycloheximide cs, RE007 growth inh, FBPA Giardia inh, Shiga toxin inh, LmPK inhibitor)
CCOC(=O)c1ccc(N=Nc2c(C)c(C#N)c(O)[nH]c2=O)cc1	Cycloheximide cs 46, Shiga toxin inh 83
CCN1CCc2c(sc(-n3cccc3)c2C(C)NC(=O)Nc2ccc(C(=O)OC)cc2)C1 (stereo not drawn)	none (no result: Cycloheximide cs, RE007 growth inh, FBPA Giardia inh, Shiga toxin inh, LmPK inhibitor)
